Laboratory results reported in PubChem BioAssay (Tox21).
Inconclusive results are not listed. Calls of active or inactive are those of the source. Unless noted, calls come from the whole dose curve; as a rule, active = well fitted curve in the direction sought with a large enough effect in the repeat runs; inconclusive = weak or mixed curves; inactive = no such curve, though single readings can be large; an effect the other way counts as inactive or inconclusive.

What was measured:
[1] = target: Peroxisome proliferator-activated receptor delta (Homo sapiens) (UniProt Q03181); experiment: qHTS assay to identify small molecule agonists of the peroxisome proliferator-activated receptor delta (PPARd) signaling pathway (AID 743212; calls by dose curve; note: % is set by controls: 0 for no effect and ±100 for the full control effect)
Peroxisome proliferator-activated receptor delta (Homo sapiens), sequence (Q03181 whole entry, looked up): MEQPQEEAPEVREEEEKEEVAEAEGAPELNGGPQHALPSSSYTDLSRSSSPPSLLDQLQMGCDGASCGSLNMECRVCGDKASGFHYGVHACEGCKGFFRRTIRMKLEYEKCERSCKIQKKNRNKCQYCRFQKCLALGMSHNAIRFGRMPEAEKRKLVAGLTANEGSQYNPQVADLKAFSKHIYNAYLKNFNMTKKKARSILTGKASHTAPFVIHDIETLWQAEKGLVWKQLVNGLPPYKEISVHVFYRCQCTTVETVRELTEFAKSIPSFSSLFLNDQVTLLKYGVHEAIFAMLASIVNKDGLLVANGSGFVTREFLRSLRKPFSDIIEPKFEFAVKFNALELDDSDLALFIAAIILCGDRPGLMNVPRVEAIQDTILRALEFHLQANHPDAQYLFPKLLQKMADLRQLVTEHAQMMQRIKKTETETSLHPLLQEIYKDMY
Outline: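 Cells expressing a UAS-driven beta-lactamase reporter (PPARd-bla HEK293H) were given test compounds after a 5 h settle and kept at 37 C. Reporter activity was then measured as FRET fluorescence using LiveBLAzer B/G substrate.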

[2] = qHTS assay to identify small molecule antagonists of the peroxisome proliferator-activated receptor delta (PPARd) signaling pathway - cell viability counter screen (AID 743213); note: % is set by controls: 0 for no effect and ±100 for the full control effect; nearly all actives have a fitted effect of over 50% in size
Outline: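 HEK293H cells with the PPARd UAS-bla reporter, co-treated 17 h at 37 C with compounds and L165041 (300 nM final), were lysed with CellTiter-Glo. Luminescence indicated viable cell content.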

[3] = target: Peroxisome proliferator-activated receptor delta (Homo sapiens) (UniProt Q03181); experiment: qHTS assay to identify small molecule antagonists of the peroxisome proliferator-activated receptor delta (PPARd) signaling pathway (AID 743215; active = well fitted inhibition curve with a large enough effect in the signal ratio in the repeat runs, not every such curve was filed as active; the % refers to the signal ratio;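 note: cells stimulated with agonist L165041 at 300 nM final during compound exposure; series mostly up to about 62 µM; % is set by controls: 0 for no effect and ±100 for the full control effect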)
Outline: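 Agonist L165041 (300 nM final) added with compound to PPARd-bla HEK293H UAS-bla reporter cells; 17 h incubation at 37 C. Read-out: LiveBLAzer FRET substrate, 2 h at room temperature, fluorescence intensity.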

[4] = qHTS assay to identify small molecule agonists of the farnesoid-X-receptor (FXR) signaling pathway - cell viability counter screen (AID 743218); note: % is set by controls: 0 for no effect and ±100 for the full control effect; nearly all actives have a fitted effect of over 45% in size
Outline: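 Viability counter screen in the same wells: CellTiter-Glo luminescence, 30 min room-temperature incubation, measured after the beta-lactamase read. Cells were GeneBLAzer FXR-UAS-bla HEK 293T, compound-treated 16 h at 37C.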

[5] = qHTS assay to identify small molecule antagonists of the farnesoid-X-receptor (FXR) signaling pathway - cell viability counter screen (AID 743221; active = well fitted cell-killing curve with a large enough effect in the repeat runs, not every such curve was filed as active; note: % is set by controls: 0 for no effect and ±100 for the full control effect; nearly all actives have a fitted effect of over 50% in size)
Outline: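 In GeneBLAzer FXR-UAS-bla HEK 293T cells stimulated with 50 uM chenodeoxycholic acid (final), compounds acted for 16 h at 37 C. Viability was assessed afterwards by CellTiter-Glo luminescence.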

[6] = target: Vitamin D3 receptor (Homo sapiens) (UniProt P11473); experiment: qHTS assay to identify small molecule agonists of the vitamin D receptor (VDR) signaling pathway (AID 743222; calls by dose curve; note: % is set by controls: 0 for no effect and ±100 for the full control effect)
Vitamin D3 receptor (Homo sapiens), sequence (P11473 whole entry, looked up): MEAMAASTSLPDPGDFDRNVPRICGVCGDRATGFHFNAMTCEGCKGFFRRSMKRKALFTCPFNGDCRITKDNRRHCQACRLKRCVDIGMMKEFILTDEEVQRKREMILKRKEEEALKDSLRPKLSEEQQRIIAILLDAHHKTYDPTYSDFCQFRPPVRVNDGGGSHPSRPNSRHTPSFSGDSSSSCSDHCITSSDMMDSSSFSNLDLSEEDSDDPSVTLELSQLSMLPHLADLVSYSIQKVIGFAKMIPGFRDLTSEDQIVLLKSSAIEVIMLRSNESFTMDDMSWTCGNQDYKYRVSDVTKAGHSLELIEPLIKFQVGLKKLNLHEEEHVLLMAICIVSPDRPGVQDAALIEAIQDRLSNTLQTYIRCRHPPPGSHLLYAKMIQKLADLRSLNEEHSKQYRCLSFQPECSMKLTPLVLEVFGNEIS
Outline: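 Agonist mode, beta-lactamase reporter: fluorescence from LiveBLAzer B/G FRET substrate (2 h, room temperature) read after 16 h compound treatment at 37 C of VDR-bla cells, which were pre-incubated 4 h after seeding.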

[7] = target: Vitamin D3 receptor (Homo sapiens) (UniProt P11473); experiment: qHTS assay to identify small molecule antagonists of the vitamin D receptor (VDR) signaling pathway (AID 743223; active = well fitted inhibition curve with a large enough effect in the signal ratio in the repeat runs, not every such curve was filed as active; the % refers to the signal ratio; note: % is set by controls: 0 for no effect and ±100 for the full control effect)
Outline: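 Agonist 1alpha,25-dihydroxyvitamin D3 (3 nM in well) was added with each compound to VDR-bla cells preincubated 4 h. Cells stood 16 h at 37C, then FRET substrate 2 h at room temperature; fluorescence intensity recorded.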

[8] = qHTS assay to identify small molecule agonists of the vitamin D receptor (VDR) signaling pathway - cell viability counter screen (AID 743224); note: series mostly up to about 63 µM; % is set by controls: 0 for no effect and ±100 for the full control effect; nearly all actives have a fitted effect of over 50% in size
Outline: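 Counter screen run in the same wells as the VDR-bla reporter assay: CellTiter-Glo luminescence, 30 min at room temperature, after 16 h compound treatment at 37C of cells pre-plated for 4 h.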

[9] = qHTS assay to identify small molecule antagonists of the vitamin D receptor (VDR) signaling pathway - cell viability counter screen (AID 743225); note: % is set by controls: 0 for no effect and ±100 for the full control effect; nearly all actives have a fitted effect of over 50% in size
Outline: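 Luminescent cell viability (CellTiter-Glo) in VDR-bla HEK 293T cells after 16 h compound exposure at 37C in the presence of 3 nM final 1-alpha,25-dihydroxy vitamin D3.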

[10] = qHTS assay to identify small molecule agonists of the NFkB signaling pathway (AID 1159509; active = well fitted curve in the direction sought with a large enough effect in the signal ratio in the repeat runs, not every such curve was filed as active; the % refers to the signal ratio)
Outline: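 Agonist activity was read as beta-lactamase-driven FRET change (460 and 530 nm emission, 405 nm excitation) following 1.5 hr substrate loading at room temperature. Beforehand, ME-180 NFkB-bla reporter cells were treated with compounds for 5 hr at 37 C.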

[11] = qHTS assay to identify small molecule agonists of the NFkB signaling pathway - cell viability counter screen (AID 1159515; calls by dose curve; note: series mostly up to about 61 µM; % is set by controls: 0 for no effect and ±100 for the full control effect; nearly all actives have a fitted effect of over 55% in size)
Outline: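 Read by CellTiter-Glo luminescence (30 min, room temperature) in the wells also used for the beta-lactamase FRET read. ME-180 NFkB-bla cells at 2,000 per well were plated overnight, then exposed to compound for 5 hr at 37 C.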

[12] = qHTS assay to identify small molecule agonists of the endoplasmic reticulum stress response signaling pathway - cell viability counter screen (AID 1159517; calls by dose curve)
Outline: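 Cpd-treated ESRE-bla HeLa (5 hr, 37 C) → LiveBLAzer 2 hr RT → CellTiter-Glo 30 min RT → luminescence.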

[13] = qHTS assay to identify small molecule antagonists of the retinoid-related orphan receptor gamma (ROR-gamma) signaling pathway - cell viability counter screen (AID 1159520)
Outline: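 Tet-on ROR gamma CHO cells (1,000/well) were plated 4 hr, given compounds in DMSO for 2 hr at 37 C, then induced with 1 uM final doxycycline for 16 hr. Viability was read as ATP by CellTiter-Glo luminescence after 30 min.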

[14] = target: Nuclear receptor ROR-gamma (Homo sapiens) (UniProt P51449); experiment: qHTS assay to identify small molecule antagonists of the retinoid-related orphan receptor gamma (ROR-gamma) signaling pathway (AID 1159521)
Outline: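 CHO cells expressing RORγ under a TET-on promoter, luciferase under RORE control. Dox 1 uM final, 16 h; compounds added 2 h prior. Luminescence decrease measured.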

[15] = qHTS assay to identify small molecule agonists of the AP-1 signaling pathway - cell viability counter screen (AID 1159525; calls by dose curve; note: nearly all actives have a fitted effect of over 55% in size)
Outline: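 Each titration point was normalised to DMSO and tetra n-octyl ammonium bromide controls. The read was Cell Titer Glo luminescence after 30 min at RT, following 5 h compound exposure of ME-180 AP-1-bla cells at 37 °C.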

[16] = qHTS assay to identify small molecule agonists of the AP-1 signaling pathway (AID 1159526; calls by dose curve; note: % is set by controls: 0 for no effect and ±100 for the full control effect)
[17] = target: Bile acid receptor (Homo sapiens) (UniProt Q96RI1); experiment: qHTS assay to identify small molecule antagonists of the farnesoid-X-receptor (FXR) signaling pathway (AID 743217; active = well fitted inhibition curve with a large enough effect in the signal ratio in the repeat runs, not every such curve was filed as active; the % refers to the signal ratio; note: % is set by controls: 0 for no effect and ±100 for the full control effect)
Bile acid receptor (Homo sapiens), sequence (Q96RI1 whole entry, looked up): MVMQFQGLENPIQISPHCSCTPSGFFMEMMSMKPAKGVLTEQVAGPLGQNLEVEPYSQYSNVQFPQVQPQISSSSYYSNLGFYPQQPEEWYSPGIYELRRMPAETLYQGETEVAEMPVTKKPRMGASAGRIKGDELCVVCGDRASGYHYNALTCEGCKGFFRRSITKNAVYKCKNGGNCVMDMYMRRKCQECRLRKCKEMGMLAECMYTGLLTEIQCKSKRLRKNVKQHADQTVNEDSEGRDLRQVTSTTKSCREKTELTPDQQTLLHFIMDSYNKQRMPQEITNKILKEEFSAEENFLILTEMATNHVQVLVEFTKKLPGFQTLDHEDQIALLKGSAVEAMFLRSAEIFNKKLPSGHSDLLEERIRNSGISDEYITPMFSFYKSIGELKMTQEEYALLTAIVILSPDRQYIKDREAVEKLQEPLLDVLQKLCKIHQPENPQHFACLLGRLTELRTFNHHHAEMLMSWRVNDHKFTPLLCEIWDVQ
Outline: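 Antagonist mode: chenodeoxycholic acid at 50 uM final stimulates a UAS-driven beta-lactamase reporter in HEK 293T FXR-bla cells during 16 h, 37C compound exposure. Read-out is FRET substrate fluorescence after 2 h at room temperature.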

[18] = target: Bile acid receptor (Homo sapiens) (UniProt Q96RI1); experiment: qHTS assay to identify small molecule agonists of the farnesoid-X-receptor (FXR) signaling pathway (AID 743220; active = well fitted activation curve with a large enough effect in the signal ratio in the repeat runs, not every such curve was filed as active; the % refers to the signal ratio; note: % is set by controls: 0 for no effect and ±100 for the full control effect)
Outline: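 FXR-UAS-bla HEK 293T cells carrying a UAS-driven beta-lactamase reporter were plated for 5 h at 37C/5% CO2, then exposed to DMSO-dissolved Tox21 10K compounds for 16 h at 37C. A LiveBLAzer B/G FRET substrate was loaded for 2 h at room temperature before fluorescence reading.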

[19] = qHTS assay to identify small molecule agonists of the peroxisome proliferator-activated receptor delta (PPARd) signaling pathway - cell viability counter screen (AID 743211); note: % is set by controls: 0 for no effect and ±100 for the full control effect; nearly all actives have a fitted effect of over 55% in size
Outline: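 Luminescent ATP viability assay (CellTiter-Glo, 30 min RT) in UAS-bla HEK293H cells carrying the PPAR delta reporter construct, 3000 cells/well, after a 17 h compound treatment at 37 C.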

C=Cc1ccc(OC(C)=O)cc1
inactive: outcome [1] | Potency [2] | Potency [3] | Potency [4] | Potency [5] | outcome [6] | outcome [7] | Potency [8] | Potency [9] | outcome [10] | Potency [11] | Potency [12] | Potency [13] | Potency [14] | Potency [15] | outcome [16]

CCCC(=O)OC(=O)CCC
inactive: outcome [1] | Potency [2] | Potency [3] | Potency [4] | Potency [5] | Potency [8] | Potency [9] | outcome [10] | Potency [11] | Potency [12] | Potency [13] | Potency [14] | Potency [15] | outcome [16]

Cc1oc(=O)oc1COC(=O)[C@@H]1N2C(=O)[C@@H](NC(=O)[C@H](N)c3ccccc3)[C@H]2SC1(C)C
inactive: outcome [1] | Potency [2] | Potency [3] | outcome [17] | Potency [4] | Potency [18] | Potency [5] | outcome [6] | Potency [8] | Potency [9] | outcome [10] | Potency [11] | Potency [12] | Potency [13] | Potency [14] | Potency [15] | outcome [16]

CCO[Si](C)(CCCOCC1CO1)OCC (stereo not drawn)
inactive: outcome [1] | Potency [2] | Potency [3] | Potency [4] | Potency [5] | outcome [7] | Potency [8] | Potency [9] | outcome [10] | Potency [11] | Potency [12] | Potency [13] | Potency [14] | Potency [15] | outcome [16]

CCCCC[C@H](O)/C=C/[C@H]1[C@H](O)CC(=O)[C@@H]1C/C=C\CCCC(=O)O
inactive: Potency [2] | Potency [3] | Potency [4] | Potency [5] | Potency [8] | Potency [9] | outcome [10] | Potency [11] | Potency [12] | Potency [13] | Potency [14] | Potency [15] | outcome [16]

CC1=CC[C@@H]2C[C@H]1C2(C)C
inactive: activation [1] 0.18% [at 13.2 µM] | viability change, negative = cytotoxic [2] -2.53% [at 13.7 µM] | viability change, negative = cytotoxic [4] 17.4% [at 13.2 µM] | activation [6] -15.3% [at 13.4 µM] | activity change, negative = cytotoxicity [8] 3.15% [at 13.2 µM] | viability change, negative = cytotoxic [9] -2.02% [at 15.1 µM] | activation [10] -0.527% [at 15.1 µM] | activity, negative = cytotoxic [11] 15.3% [at 15.1 µM] | activity change, negative = cytotoxicity [12] 30.1% [at 15.1 µM] | activity, negative = cytotoxicity [13] 2.52% [at 19 µM] | activity change, negative = inhibition [14] -7.14% [at 19 µM] | viability change, negative = cytotoxic [15] 0.876% [at 15.8 µM] | activation [16] 4.37% [at 15.8 µM]

CC(C)c1ccc(C#N)cc1
inactive: Potency [19] | outcome [1] | Potency [2] | Potency [4] | Potency [5] | outcome [6] | outcome [7] | Potency [8] | Potency [9] | outcome [10] | Potency [11] | Potency [12] | Potency [13] | Potency [15] | outcome [16]

COc1ccc(N)c([N+](=O)[O-])c1
inactive: Potency [19] | outcome [1] | Potency [2] | outcome [17] | Potency [5] | outcome [6] | outcome [7] | Potency [8] | Potency [9] | outcome [10] | Potency [11] | Potency [12] | Potency [13] | Potency [14] | Potency [15] | outcome [16]

CCCCCc1ccco1
inactive: outcome [1] | Potency [2] | Potency [3] | Potency [4] | Potency [18] | Potency [5] | outcome [6] | outcome [10] | Potency [11] | Potency [12] | Potency [13] | Potency [14] | Potency [15] | outcome [16]
